Screening results: PubChem, The Scripps Research Institute Molecular Screening Center
Sampled rows, rich in hits. Any-hit rate of the full collection: about 4.5%.
hcDAF12 agonist: activates DAF-12 receptor from parasite H. contortus. activation, % at 6.8 µM. AID 652067. HEK293 hcDAF-12 lit1-tk-luc reporter, luminescence; 0% DMSO, 100% Δ7-dafachronic acid. 370,000 compounds, 1.4% hits;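 active = activation above the mean of all tested compounds plus 3 SD, cut at about 5.5% in these data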;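 also: 100% = response to 3 µM Δ7-dafachronic acid high control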
GAA850 FXN act: activators of GAA850 frataxin (FXN) promoter; 360,000 compounds, 0.56% hits; HEK293 lucGAA850 FXN promoter luciferase reporter, 24 h; percent of 10 µM SAHA response; activation, % at 6 µM;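 active = activation above the average of all compounds screened plus 3 SD, cutoff fixed separately per campaign, cut at about 7.5% in these data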;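 also: 0% = DMSO wells and 100% = 10 µM SAHA wells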
DAX1 inh-1: blocks DAX1 repression of SF-1 activated StAR promoter. HEK293T StAR-luciferase reporter, SF-1/DAX-1 repression relief. inhibition, % at 6.8 µM. 370,000 compounds, 1.1% hits;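 active = inhibition above the mean over all tested compounds plus 3 SD, cut at about 3.6% in these data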;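 also: 0% = DAX-1 cells with DMSO and 100% = cells lacking DAX-1 with DMSO; higher inhibition means more luminescence from relief of DAX-1 repression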
DAX1 inh-2: inhibits human nuclear receptor DAX1 | HEK293 Gal4-DAX1 luciferase reporter, luminescence | inhibition, % at 6.75 µM | 340,000 compounds, 0.99% hits | P51843 | AID 504766;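 active = inhibition above the mean over all tested compounds plus 3 SD, cut at about 4.2% in these data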;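 also: 0% = DAX1-transfected cells with DMSO and 100% = empty-vector control cells with DMSO; inhibition shows as a rise in luminescence from relieved DAX1 repression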
hgDAF-12 ag: hgDAF-12 agonism, primary luciferase screen. HEK293 GAL4-hgDAF12 UAS-luciferase reporter, agonist luminescence; normalized to butyrate control. activation, % at 6.8 µM. 370,000 compounds, 1.8% hits. AID 687014;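 active = activation above a cutoff set at the mean of all screened compounds plus 3 SD, cut at about 10% in these data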;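 also: 0% = DMSO wells and 100% = sodium butyrate wells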
ssDAF12 agonist: S. stercoralis DAF-12 activation, primary screen. 370,000 compounds, 1% hits. HEK293 ssDAF-12/GRIP1 lit1-tk-luc reporter, luminescence; % of 3 µM dafachronic acid response. AID 652126. activation, % at 6.8 µM;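 active = activation above the mean over all tested compounds plus 3 SD, cut at about 0.9% in these data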;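 also: 0% = DMSO-only wells and 100% = 3 µM delta7-dafachronic acid wells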
LXR ag: activates human LXR-beta, counter-screen for hcDAF-12 agonists; shares compounds with hcDAF12 agonist; HEK293 Gal4-LXR tk-luc reporter, luminescence, 24 h; normalized: DMSO 0%, positive control 100%; activation, % at 6.8 µM; 3,400 tested, under 10 active;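 active = mean percent activation of the reporter above a cutoff set as the average over tested compounds plus their standard deviation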
Target sequence (P55055 whole entry, looked up, the tested form may be a part): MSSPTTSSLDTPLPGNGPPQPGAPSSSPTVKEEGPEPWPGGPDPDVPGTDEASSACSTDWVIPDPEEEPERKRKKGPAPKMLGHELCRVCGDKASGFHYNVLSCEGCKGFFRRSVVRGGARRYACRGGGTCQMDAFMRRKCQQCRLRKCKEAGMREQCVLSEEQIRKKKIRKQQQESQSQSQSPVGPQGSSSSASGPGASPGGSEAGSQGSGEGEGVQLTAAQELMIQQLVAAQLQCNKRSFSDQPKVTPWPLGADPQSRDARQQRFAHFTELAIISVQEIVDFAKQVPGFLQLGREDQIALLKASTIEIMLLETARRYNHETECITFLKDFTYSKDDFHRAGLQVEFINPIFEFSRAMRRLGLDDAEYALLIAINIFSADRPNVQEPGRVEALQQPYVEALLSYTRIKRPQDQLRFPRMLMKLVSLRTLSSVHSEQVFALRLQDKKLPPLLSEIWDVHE
hcDAF12 ag: confirmation of H. contortus DAF-12 agonists; shares compounds with hcDAF12 agonist; HEK293 hcDAF-12 lit1-tk-luc reporter, luminescence; % of Δ7-dafachronic acid response; activation, % at 6.8 µM; 3,400 compounds, 61% hits; AID 743032;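 active = mean activation across triplicate tests above the threshold derived from the earlier primary screen, cut at about 5.5% in these data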;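 also: 0% = DMSO only wells and 100% = 3 µM Δ7-dafachronic acid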
An asterisk follows results filed as active; . = not tested or not shown.

SMILES	hcDAF12 agonist	GAA850 FXN act	DAX1 inh-1	DAX1 inh-2	hgDAF-12 ag	ssDAF12 agonist	LXR ag	hcDAF12 ag
COc1ccc(CN(C)S(=O)(=O)c2nnc(NC(=O)c3ccccc3OC)s2)cc1OC	7.7*	2	1	0	2	0	0	4
CC(=O)Nc1ccc(S(=O)(=O)Oc2cccc(N3C(=O)C4CCCCC4C3=O)c2)cc1 (stereo not given)	-2	1	0	2	-2	-1	.	.
O=C(N/N=C\c1c[nH]c2ccccc12)c1ccc(O)cc1	9.7*	-1	0	2	9	1.4*	0	5
O=C(NCc1ccccc1)C(c1cc2ccccc2o1)n1c(=O)c(-c2ccco2)nc2ccccc21 (stereo not given)	9.6*	.	3.9*	.	11*	2.5*	1	11*
Cc1cccc(C2c3[nH]c4ccccc4c3CCN2C(=O)CN2CCOC2=O)n1 (stereo not given)	7.0*	2	-1	0	-2	0	0	6.1*
CCc1ccccc1NC(=O)c1onc(C)c1Cl	9.4*	1	1	0	2	0	0	2
O=C(Cc1ccccc1[N+](=O)[O-])Nc1ccc(S(=O)(=O)N2CCCC2)cc1	9.7*	3	1	1	2	1.0*	0	5
COc1ccccc1C=Cc1ccnc2ccccc12	1	5	1	2	1	-1	.	.
COC(=O)[C@]12C[C@H](CC(=O)NCCC(C)C)C(=O)N(Cc3ccco3)C1=C[C@H](COCc1ccccc1)O[C@@H]2C	1	.	-1	.	7	-1	.	.
Cc1nc2ccc(Cl)cc2nc(C)/c1=N\O	7.7*	3	2	5.3*	11*	1.0*	0	6.3*
Cn1c2ccc(F)cc2c2nc3ccccc3nc21	7.1*	7	0	2	3	1	0	8.3*
COC(=O)[C@]12C[C@H](CC(=O)NCCc3ccccc3OC)C(=O)N(Cc3ccc(Cl)cc3Cl)C1=C[C@H](C(C)(C)C)O[C@@H]2C	-2	.	-2	.	0	-2	.	.
O=C(Nc1ccc2[nH]ccc2c1)c1ccccc1	9.2*	2	3	-2	12*	1	2	9.5*
c1ccc(-c2noc(-c3cccc4ccccc34)n2)cc1	17*	3	3.7*	3	12*	2.9*	1	16*
O=C(CN1C(=O)C2C3C=CC(C4CC34)C2C1=O)Nc1cnc2ccccc2c1 (stereo not given)	7.5*	1	0	3	1	0	0	2
Cc1ccc(-c2nc3cc(Cl)ccc3o2)cc1	8.2*	6	3	4	8	0.9*	2	16*
COc1ccc(Oc2c(Cl)cnn(CC(=O)C(c3ccccc3)c3ccccc3)c2=O)cc1	3	.	1	.	1	-1	.	.
COC(c1ccccc1)c1nnc(CCC(=O)NC2CCCCC2)o1 (stereo not given)	-1	3	0	1	0	0	.	.
Cc1ccc(C(=O)N/N=C\c2sccc2C)cn1	0	5	1	0	1	-1	.	.
Cc1noc(/C=C/N(C)C)c1S(=O)(=O)N1CCc2ccccc21	7.4*	2	0	2	-3	0	0	5.7*
CSCCC(NC(=O)OCc1ccccc1)NC(=O)OCc1ccccc1	-1	.	0	.	2	-2	.	.
COC(=O)[C@]12C[C@H](CC(=O)N3CCSCC3)C(=O)N(Cc3ccc(Cl)cc3Cl)C1=C[C@H](C1CCCC1)O[C@@H]2C	-1	.	-1	.	7	-1	.	.
CN(C)S(=O)(=O)c1ccc(Cl)c(-c2nnc3n2CCCCC3)c1	7.8*	-1	1	1	0	0	0	3
Cc1nc2ccc(S(=O)(=O)NCC(=O)N(C)Cc3ccc(F)cc3)cc2s1	-3	.	0	.	-2	-2	.	.
